Data from PubChem BioAssay (NCI).
This is part of a sample that, as a whole, favours compounds with a hit. Of some 83,000 tested, about 20% had one in any assay.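 Note: values are percent growth. 100 is the growth of untreated cells, values between 100 and 0 indicate rising inhibition; between -100 and 0 indicates cell death.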 Values without a mark were called inactive. Active and inactive are the calls of the source. Rule for the calls: active = growth percent below 10; inactive = the rest.

What was measured:
Assay in all cases: NCI-60 one-dose screen, 48 h (100 = growth as untreated, 0 = no growth, -100 = all killed)
Conditions in all cases: 10 µM unless noted
NCI-H23 lung = system: NCI-H23 lung
NCI-H226 lung = system: NCI-H226 lung
NCI-H322M lung = system: NCI-H322M lung
HOP-62 NSCLC = system: HOP-62 NSCLC
NCI-H460 lung = system: NCI-H460 lung
NCI-H522 lung = system: NCI-H522 lung
A549/ATCC NSCLC = system: A549/ATCC NSCLC
786-0 renal = system: 786-0 renal
COLO 205 colon = system: COLO 205 colon
DU-145 prostate = system: DU-145 prostate
K-562 leukemia = system: K-562 leukemia
MALME-3M melanoma = system: MALME-3M melanoma
MDA-MB-231 breast = system: MDA-MB-231 breast
RXF 393 renal = system: RXF 393 renal
SF-268 CNS = system: SF-268 CNS
SF-295 CNS = system: SF-295 CNS
SF-539 CNS = system: SF-539 CNS
UACC-257 melanoma = system: UACC-257 melanoma
M14 melanoma = system: M14 melanoma
HOP-92 NSCLC = system: HOP-92 NSCLC

Row | Structure (SMILES) | growth (NCI-H23 lung) | growth (NCI-H226 lung) | growth (NCI-H322M lung) | growth (HOP-62 NSCLC) | growth (NCI-H460 lung) | growth (NCI-H522 lung) | growth (A549/ATCC NSCLC) | growth (786-0 renal) | growth (COLO 205 colon) | growth (DU-145 prostate) | growth (K-562 leukemia) | growth (MALME-3M melanoma) | growth (MDA-MB-231 breast) | growth (RXF 393 renal) | growth (SF-268 CNS) | growth (SF-295 CNS) | growth (SF-539 CNS) | growth (UACC-257 melanoma) | growth (M14 melanoma) | growth (HOP-92 NSCLC)
1 | Nc1nc(Nc2ccccc2)c(C=Nc2ccccc2)c(=O)[nH]1 | 88.5% | 86.5% | 93.3% | 73.7% | 102% | 57.9% | 89.6% | 93.5% | 107% | 103% | 90.4% | 103% | 104% | 91.7% | 94% | 95.5% | 85.5% | 93.6% | 91.5% | –
2 | CC(C)=CCc1cc2c(cc1O)C1=C(C(=O)C3=C(NCCS3(=O)=O)C1=O)C(C=C(C)C)O2 (centres undefined) | 25.7% | 57.9% | 11.4% | 25.3% | 17.7% | -4.35% (active) | 65.8% | 58.7% | 29.4% | 41.2% | 8.83% (active) | -42.9% (active) | 12.1% | 57.2% | 0.726% (active) | 91.7% | 20% | – | 3.7% (active) | –
3 | O=C1OCC2=C1C(c1cccc(F)c1)c1cc3c(cc1N2CCO)OCCO3 (centres undefined) | 25.4% | 26.2% | 45.3% | 30.5% | 9.42% (active) | 17.1% | 18.1% | 26.4% | – | 14.3% | 8.66% (active) | 46.2% | 24.8% | 4.45% (active) | 34.5% | -15.9% (active) | -31.7% (active) | 89% | -9.63% (active) | 66.6%
4 | O=C1NC(=O)C(c2cnc3ccccn23)=C1c1cn2c3c(cc(F)cc13)CN(C(=O)N1CCCCC1)CC2 | 82.1% | 46% | 72% | 26.1% | 39.1% | 38.7% | 34.8% | 31.1% | 26.7% | 68.7% | 27.9% | 64.6% | 70.2% | 16.6% | 64.7% | 35.7% | 53.8% | 67.1% | 50.7% | –
5 | COC[C@@H](C)n1c(C2CCOCC2)nc2c1C1C=C(OC)C(c3c(C)noc3C)=CC1N=C2 (some centres undefined) | 48.5% | 65.1% | 40.7% | 51.5% | 59.4% | -1.23% (active) | 42.6% | 48.6% | 31.9% | 65.5% | 33.6% | 41.2% | 25% | 55.9% | 62.4% | 45.4% | 34.5% | 41.4% | 42.4% | –
6 | O=C(N/N=C/c1ccc(Cl)cc1)c1cc(-c2cc3ccccc3o2)nn1-c1ccccc1 | 92% | 91.3% | 96.7% | 97.3% | 106% | 77.9% | 97.9% | 95.1% | – | 87% | 91.1% | 105% | 92.5% | – | 108% | 107% | 84.9% | – | 99.3% | -16.5% (active)
7 | Cc1ccc(-[n+]2c3cc(N)c(C)cc3nc3cc(C)c(Nc4ccccc4)cc32)cc1 | -74.4% (active) | -67% (active) | -53.1% (active) | -64.9% (active) | -48.2% (active) | -48.8% (active) | -18.9% (active) | -93% (active) | -94.9% (active) | -79.3% (active) | -22.7% (active) | -58% (active) | -70% (active) | -98.7% (active) | -88.6% (active) | -39.2% (active) | -77% (active) | -48.8% (active) | -93.3% (active) | –
8 | C[C@@H](Oc1cc(C(=O)Nc2ccc(C(=O)N3CCN(C)CC3)cc2)nnc1N)c1c(Cl)ccc(F)c1Cl | 62.6% | 66.9% | 92.9% | 64.8% | 79.8% | 71.1% | 55.8% | 67.4% | 55.1% | 84.7% | 28.7% | 65.2% | 62.2% | 62.6% | 70.3% | 13.9% | 64.9% | 60.9% | 76.9% | –
9 | NC(=O)c1n[nH]n2c1nc(=O)c1c3c(sc12)CCCC3 | 101% | 91.4% | 101% | 96.5% | 109% | 102% | 92.7% | 106% | – | 110% | 89.5% | 109% | 101% | – | 105% | 102% | 102% | – | 98% | 91.7%
10 | Cc1csc(-c2nnc(Nc3ccc(Oc4ncccc4-c4ccnc(N)n4)cc3)c3ccccc23)c1 | 54.6% | 72.5% | 30.5% | – | 25.3% | 30.8% | 26.6% | 67.9% | -4.72% (active) | 55.8% | 40% | 18.6% | 37.7% | 8.98% (active) | 58.3% | 60.2% | 41.1% | 20.8% | 15.4% | 85.5%
11 | CC[C@@H]1C(=O)N(C)c2cnc(Nc3ccc(C(=O)NC4CCN(C)CC4)cc3OC)nc2N1C1CCCC1 | 8.04% (active) | 52.6% | 24.9% | – | 8.51% (active) | -14.4% (active) | 3.29% (active) | 8.26% (active) | -54% (active) | 9.68% (active) | 0.167% (active) | -15.9% (active) | 17% | -3.01% (active) | 15.5% | 11% | -82.4% (active) | -9.29% (active) | -25.9% (active) | 7.59% (active)
12 | Cc1cc(C(=O)Nc2cc(Oc3ccc4nc(NC(=O)C5CC5)cn4n3)ccc2C)n(C)n1 | 24.7% | 43.3% | 15.8% | – | 18.9% | 14.1% | 11% | 51.9% | -27.2% (active) | 54.3% | 7.79% (active) | -5.45% (active) | 21.9% | -15.1% (active) | 40.9% | 52.5% | 3.9% (active) | -29% (active) | -8.27% (active) | -25.6% (active)
13 | COc1ccc(Nc2ncccc2NC(=O)c2cn(Cc3cccc(Oc4ccccc4)c3)nn2)cc1 | 91.8% | 93.8% | 82.9% | – | 96.5% | 77.8% | 80.2% | 102% | 102% | 93.4% | 73.8% | 85.8% | 87.1% | 79.6% | 82.3% | 92.8% | 95.1% | 93% | 95.9% | 99.6%
14 | CN1CCN(CCOc2cc(OC3CCOCC3)c3c(Nc4c(Cl)ccc5c4OCO5)ncnc3c2)CC1 | 81.4% | 100% | 2.76% (active) | – | 89.9% | 11.5% | 24.8% | 48.1% | 42.5% | 43.8% | 5.29% (active) | 98.3% | 61.3% | 31.6% | 61.4% | 77.8% | 60% | 82.7% | 79.4% | 35.3%
15 | CCc1nc2cc(/C=C/C(=O)NO)ccc2c(=O)n1CCc1ccc(F)cc1 | 1.11% (active) | 20.3% | 18.6% | -11.8% (active) | 4.24% (active) | 3.72% (active) | 7.13% (active) | -23% (active) | -35.7% (active) | -5.02% (active) | 4.68% (active) | – | -6.12% (active) | -29.5% (active) | 9.29% (active) | 10.4% | 4.06% (active) | – | 6.79% (active) | –
16 | Cc1sc2c(c1C)c(=O)nc1c(-c3nc4ccccc4s3)n[nH]n12 | 88.7% | 87.4% | 96.2% | – | 96.7% | 90.8% | 97.2% | 105% | 103% | 106% | 94% | 97.1% | 87.6% | – | 96.1% | 92.3% | 96.5% | – | 98.6% | 88.7%
17 | Nc1c(Cl)cccc1[N+](=O)[O-] | 106% | 101% | 110% | – | 104% | 118% | 101% | 109% | 114% | 111% | 101% | 96.7% | 99.3% | 115% | 105% | 107% | 108% | 108% | 108% | 96.6%
